# According to PubChem BioAssay AID463173 (ICCB-Longwood Screening Facility, Harvard Medical School, 2010):
# Out of some 52,000 compounds screened, about 4,300 (8.3%) were called active. Only a selection was taken, and actives are over-represented in it overall. Unmarked numbers belong to inactive results. No stated cut-off is given here; in the data, active means survival mostly below about 52% (no sharp cut-off); inactive means mostly above about 56%.
# Test system: DeltatarO mutant
# Assay: growth inhibition of S. aureus wild type versus tarO mutant, primary screen, teichoic acid synthesis inhibitors, RN4220, OD600 (AID 463173)
# Conditions: OD600, 18 h, stronger effect = lower value, screened at 18.75 µg/mL (by protocol)
row,Compound,survival
1,CC1=C(C(=O)OC2CCCCCC2)C(c2cccc(F)c2F)CC(=O)N1 (stereo not drawn),128%
2,O=C(CN1CCCN(Cc2cccc(F)c2)S1(=O)=O)Nc1ccc2c(c1)OCCO2,80%
3,CCOc1ccc(-c2cnc(NCc3cccc(Cl)c3)n2C)cc1,30% (active)
4,Cc1ccccc1N(C)C(=O)c1noc2c1COc1ccccc1-2,72%
5,CCCc1cc(=O)[nH]c(Nc2cc(Cl)cc(Cl)c2)n1,6% (active)
6,COc1ccc(CCNC(=O)c2cc(-c3ccc(Cl)cc3)on2)cc1OC,64%
7,Cc1ccc(-c2nnn(CC(=O)N(Cc3ccccc3)C(C(=O)NC3CCCC3)c3ccco3)n2)cc1 (stereo not drawn),64%
8,Cc1ccc(Cn2c(=O)n(-c3ccccc3)c(=O)c3ccc(C(=O)NCc4ccco4)cc32)cc1,75%
9,Fc1ccccc1Cc1cn2cc(-c3ccc(Cl)cc3)nc2s1,66%
10,Cc1cc(C)n(-c2nc3cc(Cl)ccc3nc2Nc2ccc(C)c(F)c2)n1,91%
11,CC(=O)N1C(Nc2ccc(C)cc2)CCN1c1ccccc1 (stereo not drawn),81%
12,COc1cccc(CNc2ncnc3onc(C)c23)c1,125%
13,Cc1cccc(-c2noc(CNC(=O)c3ccco3)n2)c1,83%
14,O=C(c1cc2ccc3cccnc3c2[nH]1)N1CCCCC1,69%
15,FC(F)(F)c1cccc(C(c2nnnn2Cc2ccccc2)N(Cc2ccco2)CC2CCCO2)c1 (stereo not drawn),105%
16,COc1ccc(OC)c(NC(=O)CSC2=Nc3ccccc3C3=NC(CCC(=O)NCc4ccco4)C(=O)N23)c1 (stereo not drawn),78%
17,Cc1cn2c(=O)c(S(=O)(=O)NCc3ccc(F)cc3)c(C)nc2s1,88%
18,COc1ccc(NC(=O)N2CCN3CCCCC3C2)cc1OC (stereo not drawn),99%
19,COC(=O)Cn1c(CN2CCN(c3ccc(OC)cc3)CC2)nc2c1c(=O)[nH]c(=O)n2C,88%
20,CCOC(=O)C1CCCN(CC(=O)N2CCCc3c2c(=O)oc2ccc(OCc4ccccc4)cc32)C1 (stereo not drawn),121%
21,CCOc1ccc(NC(=O)CCC(=O)N2CCSc3ccccc32)cc1,75%
22,COc1ccc2c(c1)-c1nc(NC(=O)c3cc(Cl)ccc3OC)sc1CC2,69%
23,CC1=C(C(=O)Nc2ccc(F)cc2)C(c2ccc(N(C)C)cc2)NC(=O)N1 (stereo not drawn),140%
24,Cc1ccc(C)c(NC(=O)c2ccc3c(c2)CCN3S(C)(=O)=O)c1,105%

row,Compound,survival
1,COc1ccc(F)cc1S(=O)(=O)Nc1cccc(-c2ccc(N3CCC(C)CC3)nn2)c1,109%
2,CCc1[nH]nc2c1C1(C(=O)Nc3ccc(Cl)cc31)C(C#N)=C(N)O2 (stereo not drawn),78%
3,O=C(NC1CCCCC1)c1ccc(Cn2c(SCc3ccc(F)cc3)nc3cccnc32)cc1,32% (active)
4,COc1ccccc1N1CCN(CC(O)COc2ccc(Cl)c(C)c2)CC1 (stereo not drawn),59%
5,CC1=C(C(=O)Nc2ccccc2)C(c2ccccc2Cl)n2ncc(C(=O)Nc3cccc(C)c3)c2N1 (stereo not drawn),88%
6,Cc1cccc(NS(=O)(=O)c2ccc3c(c2)CC(C)N3C(=O)C2CCC2)c1C (stereo not drawn),78%
7,Cc1ccc(C(=O)NCC(c2cccnc2)N2CCc3ccccc32)cc1C (stereo not drawn),55%
8,COc1ccc(OC)c(CNc2ncnc3onc(-c4ccc(Cl)cc4)c23)c1,53%
9,Cc1ccc(CNC(=O)c2ccc3c(c2)N(Cc2cccc(Cl)c2)C(=O)CS3)cc1,40% (active)
10,CCCc1cc(N2CCN(c3ccccc3F)CC2)n2cnnc2n1,75%
11,Cc1ccc(COc2ccc(-c3cc(C(F)(F)F)n4nc(C)cc4n3)cc2)cc1,137%
12,Cc1cccc(-c2noc(CNC(=O)c3ccc(C)cc3C)n2)c1,37% (active)
13,Cc1cc(C)c2oc(-c3cccc(NC(=O)COc4ccccc4Cl)c3C)nc2c1,42% (active)
14,O=C(Nc1ccc(Cl)cc1)c1cc2c(-c3ccccc3)nn(-c3ccccc3)c2s1,51%
15,Cc1cc(C)c2nc(N(Cc3cccnc3)C(=O)CCS(=O)(=O)c3ccccc3)sc2c1,83%
16,CCOc1ccccc1NC(=O)c1sc(-n2nc(C)c(CCC(C)C)c2C)nc1C,69%
17,Cc1cccc(C)c1OCc1nc2c3cnn(-c4cccc(F)c4)c3ncn2n1,78%
18,COC(=O)c1ccccc1NC(=O)c1c(NC(=O)c2ccco2)sc2c1CCC(C(C)(C)C)C2 (stereo not drawn),137%
19,CC(=O)N1CCc2cc(Br)cc(S(=O)(=O)N3CCC(C(=O)Nc4cccc(C)c4C)CC3)c21,75% (active)
20,CSc1ncc(Cl)c(C(=O)N(Cc2ccc(N(C)C)cc2)Cc2ccco2)n1,80%
21,Cc1cccc(N2C(=O)C3C(C(=O)NC4CC4)C4C=CC3(O4)C2C(=O)NC2CCCC2)c1 (stereo not drawn),75%
22,O=C(Nc1cc2c(s1)CCCC2)c1ccccc1,46% (active)
23,CCOC(=O)C1CCN(C(=O)c2ccccc2N(C)S(C)(=O)=O)CC1,107%
24,CCC(=O)N(c1nnc(-c2cc(OC)c(OC)c(OC)c2)s1)C1CCCC1,65%

row,Compound,survival
1,CCOC(=O)c1c(-c2ccc(OC)cc2)oc2ccc(OCc3ccc(C(=O)OC)cc3)cc12,48%
2,COc1ccccc1NC(=O)c1cc(=O)c2ccc(C)c(C)c2o1,41% (active)
3,Cc1c(Cl)cccc1NC(=O)c1cc(-c2ccc3c(c2)OCO3)on1,69%
4,COc1ccc(-c2cn3nc(N4CCC(C(=O)NCc5ccc(F)cc5)CC4)sc3n2)cc1,88%
5,Cc1cc(C)c(NC(=O)CCn2c(=O)c3cccn3c3ccccc32)c(C)c1,49%
6,CC1(NS(=O)(=O)c2ccccc2)CCS(=O)(=O)C1 (stereo not drawn),98%
7,CCOc1ccccc1NC(=O)NCCn1c(=O)oc2ccc(C)cc21,71%
8,CCOC(=O)c1c(C)[nH]c(C)c1S(=O)(=O)N1CCC(C(=O)Nc2ccc(OCC)cc2)CC1,-1% (active)
9,Cc1nc2nc(SCC(=O)NCCc3ccc(Cl)cc3)nn2c(C)c1Cc1c(F)cccc1Cl,0% (active)
10,Nc1ccc2nc(-c3ccc(O)cc3)sc2c1,120%
11,CCOc1ccc(OCC)c(NC(=O)c2cnn(-c3ccc(F)cc3)c2-n2cccc2)c1,80%
12,COc1ccc(C2C(C(=O)Nc3ccccc3)=C(C)Nc3nc(-c4ccccc4)nn32)c(OC)c1 (stereo not drawn),82%
13,Cc1ccc(NC(=O)c2nc[nH]c2C(=O)N2CCCCC2)c(C(=O)c2ccccc2)c1,82%
14,COc1ccc(CCNC(=O)CCCCn2c(=O)c3ccccc3n(Cc3ccccc3C)c2=O)cc1OC,95%
15,O=C(O)CNC(=O)c1sc2ccccc2c1Cl,84%
16,Cc1ccccc1NS(=O)(=O)c1ccc2c(c1)NC(=O)CCS2,64%
17,O=C(Cc1ccccc1)Nc1sc2c(c1C(=O)Nc1ccc(Br)cc1)CCCC2,57% (active)
18,COc1ccc(N2CCN(C(=O)CN3C(=O)CSc4c3c(C)nn4-c3ccccc3)CC2)cc1,79%
19,O=C(Cn1cc(S(=O)(=O)Cc2ccccc2F)c2ccccc21)NCc1ccccc1,87%
20,CCCCSCCCNC(=O)c1cn(CC)c2ccc(S(=O)(=O)N(C)C3CCCCC3)cc2c1=O,24% (active)
21,Cc1cc(NC(=O)c2cc(-c3ccc(Cl)c(Cl)c3)on2)n(-c2ccccc2)n1,63%
22,Cc1cc(C)c(S(=O)(=O)NCC(c2ccc(N(C)C)cc2)N2CCOCC2)c(C)c1 (stereo not drawn),69%
23,CC(C)=NNS(=O)(=O)c1ccc(N2CCCC2=O)cc1,71%
24,CCOc1c(CC2C(=O)Nc3ccc(Br)cc32)cccc1OC (stereo not drawn),102%

row,Compound,survival
1,Cc1cccc(C(=O)Nc2c(-c3ccccc3)nc3cc(C)ccn23)c1,27% (active)
2,CN(C)c1ccc(/C=N/NC(=O)c2ccccc2)cc1,95%
3,COc1cc2nc(C3CCC3)n(N)c(=O)c2cc1OC,75%
4,CC1(C(=O)NC2CCCCC2)Cc2ccccc2C(=O)N1Cc1ccccc1Cl (stereo not drawn),43% (active)
5,CCOc1cc(C#N)c(NC(=O)c2ccc(OC)c(S(=O)(=O)N3CCCC3)c2)cc1OCC,52%
6,COc1ccc(OCc2nc(-c3ccc(OC)c(OC)c3)no2)cc1,61%
7,CCOC(=O)c1c(NC(=O)c2cc(-c3cccc(Cl)c3)on2)sc(C)c1C,56% (active)
8,Cc1cc2nn(-c3ccc(F)cc3)nc2cc1NC(=O)c1ccc(OC(C)C)cc1,64%
9,Cc1ccc(CN2C(=O)c3ccccc3Sc3ccc(C(=O)NC4CCCCC4)cc32)cc1,100%
10,CC(C)=CCC(C)(C)C1OCCN1C(=O)Nc1ccccc1 (stereo not drawn),95%
11,CCCCOc1ccccc1CC1C(=O)Nc2ccc(Br)cc21 (stereo not drawn),14% (active)
12,COc1ccc(CNC(=O)c2cc(-c3cccc(Cl)c3)on2)cc1,49%
13,COc1ccccc1C(=O)Nc1nnc(S(=O)(=O)N2CCN(c3ccc(F)cc3)CC2)s1,50%
14,Cc1cccc(OCc2cc(=O)n3c4c(sc3n2)CCCC4)c1C,131%
15,CCC1CCCCN1C(=O)Cn1c(=O)n(CCCCCC(=O)NCc2ccc(F)cc2)c(=O)c2sccc21 (stereo not drawn),170%
16,CCOC(=O)c1ccccc1NC(=O)N(Cc1ccc(C)cc1)Cc1cccn1-c1nnc(N2CCCC2=O)s1,118%
17,Cc1ccc(-n2c(=O)c3c(c4cc(C)ccc4n3C)n(CC(=O)Nc3cc(C)cc(C)c3)c2=O)cc1,105%
18,Cc1c(Cl)cccc1-n1ncc(C(=O)N2CCc3ccccc3C2)c1C1CCN(C(=O)OC(C)(C)C)CC1,85%
19,COc1ccccc1NC(=O)c1cc2c(n(-c3ccc(C)cc3)c1=O)CC(C)(C)CC2=O,45% (active)
20,O=C(Nc1cc2c(cc1C(=O)c1ccccc1Br)OCCO2)c1ccccc1,68%
21,CCCCSCCCNC(=O)c1c[nH]c2ccc(S(=O)(=O)Nc3cccc(OC)c3)cc2c1=O,90%
